Source: PubChem BioAssay AID1159580 (chemical genetic matrix, 2015)
Screen size: about 5,500 compounds; about 2,000 (36%) were called active. Another 18% or so got no clear call; they are omitted. Cut-off read from the data, not from the text of the source: active = normalized growth mostly below about 0.91 (no sharp cut-off); inconclusive = no clear call, values can overlap the other calls; inactive = mostly above about 0.92. This is one part of the list.

Assay: chemical genetic growth profiling, strain panel (AID 1159580);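 note: tested at 20 µM; growth read once vehicle control cultures reached saturation at 30 °C; 1 = growth at the plate median or of vehicle wells; lower values mean less growth of the strain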
Settings: S. cerevisiae deletion strains, growth OD

Measured: normalized growth

c1ccc(N=Nc2ccc(Nc3ccccc3)cc2)cc1
active: locus YAL013W, strain DEP1, active compounds read low 0.916 | locus YBR229C, strain ROT2, active compounds read low 0.823 | locus YCL061C, strain MRC1, active compounds read low 0.89 | locus YDL134C, strain PPH21, active compounds read low 0.825 | locus YEL061C, strain CIN8, active compounds read low 0.74 | locus YGR078C, strain PAC10, active compounds read low 0.897 | locus YHR030C, strain SLT2, active compounds read low 0.57 | locus YHR087W, strain rtc3, active compounds read low 0.751 | locus YJR043C, strain POL32, active compounds read low 0.91 | locus YJR075W, strain HOC1, active compounds read low 0.754 | locus YLR039C, strain RIC1, active compounds read low 0.425 | locus YLR085C, strain ARP6, active compounds read low 0.389 | locus YLR262C, strain YPT6, active compounds read low 0.37 | locus YML094W, strain GIM5, active compounds read low 0.812 | locus YMR219W, strain ESC1, active compounds read low 0.92 | locus YMR263W, strain SAP30, active compounds read low 0.9 | locus YMR307W, strain GAS1, active compounds read low 0.405 | locus YNL128W, strain TEP1, active compounds read low 0.913 | locus YNL153C, strain GIM3, active compounds read low 0.914 | locus YNL298W, strain CLA4 (second series), active compounds read low 0.79 | locus YNR030W, strain Alg12, active compounds read low 0.737 | locus YPL055C, strain LGE1, active compounds read low 0.626 | locus YPL241C, strain CIN2, active compounds read low 0.75
inactive: locus YDL101C, strain DUN1, active compounds read low 0.977 | locus YDR150W, strain NUM1, active compounds read low 0.906 | locus YGR229C, strain SMI1, active compounds read low 0.984 | locus YLR058C, strain SHM2 (second series), active compounds read low 0.964 | locus YNL322C, strain KRE1, active compounds read low 1 | locus YPR135W, strain CTF4, active compounds read low 0.748
